Screening data: PubChem, National Center for Advancing Translational Sciences (NCATS)
Shown are actives, neighbours in structure and some others; about 7.5% of the full set was active somewhere.
Luc counter = Counterscreen for Luciferase (Kinase-Glo TM) Inhibition | 200,000 tested, 0.28% active | Potency, µM (highest dose often 38.3 µM), for inactives: top-dose activity change, negative = inhibition, hits mostly inhibitors | Kinase-Glo luciferase, ATP luminescence, 8 min; note: % is set by controls: 0 for no effect and ±100 for the full control effect; nearly all actives have a fitted effect of over 60% in size
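Light output from Kinase-Glo luciferase with luciferin and 10 uM ATP in 50 mM imidazole pH 7.2, KCl, MgCl2, Tween 20, BSA; compound pin-delivered, 8-min ambient incubation, then luminescence read.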
FLuc modulator = qHTS profiling assay for firefly luciferase inhibitor/activator using purifed enzyme and Km concentrations of substrates (counterscreen for miR-21 project); purified FLuc, Km substrates, luminescence inhibition; Potency, µM (series often up to 57.5 µM), for the others: top-dose activity change, negative = inhibition, most hits filed as inhibitors; 360,000 tested, 6.9% active; AID 588342, 2011;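 note: plate controls were vehicle for no effect and reference inhibitor for full effect; nearly all actives have a fitted effect of over 55% in size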
Target sequence (P08659 whole entry, looked up): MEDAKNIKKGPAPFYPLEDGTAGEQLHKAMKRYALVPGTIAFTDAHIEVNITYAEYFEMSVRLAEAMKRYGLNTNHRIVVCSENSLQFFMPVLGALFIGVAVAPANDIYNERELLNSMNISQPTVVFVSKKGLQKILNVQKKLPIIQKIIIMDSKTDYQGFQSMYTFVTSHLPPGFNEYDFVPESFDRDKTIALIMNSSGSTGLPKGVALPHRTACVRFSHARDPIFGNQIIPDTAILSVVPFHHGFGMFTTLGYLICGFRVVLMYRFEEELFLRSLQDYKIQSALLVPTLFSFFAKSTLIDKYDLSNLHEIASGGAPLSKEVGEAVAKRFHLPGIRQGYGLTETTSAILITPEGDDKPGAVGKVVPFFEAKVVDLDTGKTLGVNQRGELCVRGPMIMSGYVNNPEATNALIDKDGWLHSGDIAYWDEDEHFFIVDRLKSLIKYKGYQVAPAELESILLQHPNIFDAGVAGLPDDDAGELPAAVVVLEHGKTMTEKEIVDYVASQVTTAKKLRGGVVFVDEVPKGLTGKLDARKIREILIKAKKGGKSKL
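Purified P. pyralis luciferase (10nM final) with 10uM D-luciferin and 10uM ATP (Km levels) in 50mM Tris acetate pH 7.5, 10mM Mg acetate, 0.01% Tween-20, 0.05% BSA; qHTS 6-point titration, ~60 µM downward; luminescence read.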
NPC1 prom act = qHTS Assay for NPC1 Promoter Activators. Huh7 NPC1 promoter luciferase reporter, 24 h. Potency, µM (titrated, usually from 9.22 µM), inactives show at the highest dose activation, most hits filed as activators. 320,000 tested, 2.4% active. AID 485313, 2010; note: % of control where 0% means no effect; nearly all actives have a fitted effect of over 60% in size
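Stably transfected Huh7 (NPC1 promoter→luciferase), 1500 cells/well in Opti-MEM + 10% FBS, 2 h settle, then compound 24 h at 37 °C. Luminescence after 10 min with Amplite reagent.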
Rab9 promoter act = qHTS Assay for Rab9 Promoter Activators | AID 485297, 2010 | 320,000 tested, 2.8% active | Potency, µM (doses to about 9.22 µM), inactives show at the highest dose activation, negative = inhibition, hits mostly activators | Huh7 Rab9 promoter-luciferase reporter, luminescence, 24 h; note: % of control where 0% means no effect; nearly all actives have a fitted effect of over 60% in size
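Luciferase signal after 10 min detection reagent at ambient indicates Rab9 promoter upregulation; stably transfected Huh7 cells were treated 24 h with compound in DMSO at 37 °C, 5% CO2.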
SMN2 splice enh = qHTS Assay for Enhancers of SMN2 Splice Variant Expression; 210,000 tested, 2.8% active; AID 1458, 2008; Potency, µM (highest dose often 46.1 µM), for inactives: at the highest dose activity change, positive = activation, hits mostly activators; HEK293 SMN2-luciferase splicing reporter, luminescence, 30-36 h; note: % of control where 0% means no effect; nearly all actives have a fitted effect of over 55% in size
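qHTS luciferase splicing reporter: luminescence rises when SMN2 exon 7 is included in transfected HEK293 cells. Compound exposure lasted 30-36 h at 37C, with 4.5 mM final sodium butyrate as control, followed by a ONE-Glo read.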
ELG1 genotoxic = qHTS screen for small molecules that induce genotoxicity in human embryonic kidney (HEK293T) cells expressing luciferase-tagged ELG1 | 330,000 tested, 1.3% active | Potency, µM (doses to about 46 µM), for inactives: at the top dose activity change, positive = activation, hits mostly activators | HEK293T ELG1-luciferase reporter, luminescence, 16 h; note: % of control where 0% means no effect; nearly all actives have a fitted effect of over 60% in size
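Genotoxicity was scored as increased ELG1-luciferase reporter signal, measured by ONE-Glo luminescence (30 min, room temperature). Compound or vehicle exposure of the HEK293T reporter cells lasted 16 hr at 37°C.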
An asterisk follows results filed as active; ? = inconclusive; · = not tested or not shown; [ ] = another dose, or the depositor's remark. Calls come from the whole dose curve; as a rule, active = well fitted curve in the direction sought with a large enough effect; inconclusive = small, poorly fitted or top-dose-only effect, or another doubt; inactive = no such curve, though single readings can be large; an effect the other way counts as inactive or inconclusive. Potency is the fitted concentration of half-maximal effect.

SMILES	Luc counter	FLuc modulator	NPC1 prom act	Rab9 promoter act	SMN2 splice enh	ELG1 genotoxic
O=C(CSc1nnc(SCc2cccc3ccccc23)s1)Nc1ccc(C(=O)O)cc1	3%	8.5µM*	-1%	-9%	18%	2%
COc1cc(OC)cc(-c2nc3nc(C)c(CCC(=O)Nc4ccc(F)cc4F)c(C)n3n2)c1	·	-8%	·	·	-3%	·
CCc1ccc(-n2c(=O)c3c4c(sc3n(CC(=O)N3CCCCC3CC)c2=O)CCC4)cc1 (stereo not given)	·	-11%	·	·	-11%	·
O=S(=O)(CCc1ccccc1)c1nc2ccccc2s1	-1%	·	·	·	5%	·
CN(C)S(=O)(=O)c1cccc(NC(=S)NC(=O)c2ccco2)c1	·	?	?	3.5µM*	·	11%
CCCNC(=O)COCc1cc(-c2ccc3c(c2)OCO3)on1	·	?	17%	15%	·	13%
Cc1nc(N)nc(N/N=C/c2c(F)cccc2Cl)n1	·	?	7%	-2%	·	8%
CCC(CC)C1=NN2C(=N)/C(=C\c3cc(C)n(-c4cccc(C)c4)c3C)C(=O)N=C2S1	0%	-3%	2%	1%	-22%	0%
O=C(COc1ccc(F)cc1)c1c(O)cc(O)cc1O	·	8.5µM*	?	?	·	?
Cc1ccc(-c2nnc(-c3cccc(Br)c3)o2)cc1	-3%	4.8µM*	?	?	13µM*	8.2µM*
O=[N+]([O-])c1ccccc1OCc1nc(-c2cccs2)no1	-1%	6.7µM*	2.5µM*	2.5µM*	13µM*	?
Cc1cc2nc(-c3cccc(NC(=O)CSc4ccc(Cl)cc4)c3)oc2cc1C	·	1.9µM*	·	·	1%	·
Oc1ccc(Br)cc1/C=N/n1cnc2ccccc21	-6%	8.5µM*	?	?	26%	18%
COc1ccc(NC(=O)Nc2nc3c(s2)CCCC3)cc1	1%	4.8µM*	4µM*	1.8µM*	13µM*	18%
COc1ccc(C2=NCC(CSc3nnnn3C)S2)cc1 (stereo not given)	-3%	?	2%	15%	-19%	?
FC(F)(F)c1nc(SCc2ccc(Cl)cc2)n[nH]1	-1%[7.66 µM]	·	·	·	-14%[9.22 µM]	·
COc1ccccc1NC(=O)C(=O)c1cn(CC(=O)N2CCCC2)c2ccccc12	·	4.8µM*	?	?	·	13%
COc1ccccc1C(=O)Nc1ccc2c(C)cc(=O)oc2c1	·	?	2µM*	1.6µM*	·	?
COc1ccc2[nH]cc(CCN=C(NC(=O)c3ccccc3F)Nc3nc(C)cc(C)n3)c2c1	·	1%	·	·	35µM*	·
Cc1ccc(Cl)cc1NC(=O)C(Cc1ccccc1)NS(=O)(=O)c1cccc2nsnc12 (stereo not given)	·	-18%	·	·	0%	·
Cc1ccc(N(C(=O)c2snc(C(N)=O)c2N)C(C(=O)NCCC(C)C)c2ccco2)cc1 (stereo not given)	-5%	-1%	-7%	-5%	-13%	-12%
COc1ccccc1OC(=O)CCN1c2ccccc2Sc2ccccc21	0%	0%	-4%	-8%	1%	2%
COC(=O)Cn1c2nc3ccccc3nc2c2cccc(C)c21	·	-3%	0%	-4%	·	-3%
COc1ccc(OCC(=O)N/N=C2\CCCCc3ccccc32)cc1	0%	-7%	0%	-3%	-7%	-2%
Cc1ccc(NC(=O)c2nc3nccc(C)n3n2)c(C)c1	-5%	?	?	?	11µM*	?
SMILES	Luc counter	FLuc modulator	NPC1 prom act	Rab9 promoter act	SMN2 splice enh	ELG1 genotoxic
COc1ccccc1CNC(=O)CCn1nc(C)c2c(C)n(-c3ccccc3)nc2c1=O	·	-1%	·	·	·	·
C/C(=N/OC(=O)c1ccc(C)cc1)c1cccs1	13µM*	0.076µM*	-1%	2%	11%	1%
Cc1ccccc1NS(=O)(=O)c1ccc(Br)s1	·	-18%	·	·	0%	·
COc1ccc(-n2c(=S)[nH]c3sc4c(c3c2=O)CCN(C)C4)cc1	·	-3%	-4%	0%	·	0%
COc1cc(/C=N/NC(=O)C2COc3ccccc3O2)ccc1O (stereo not given)	·	?	1%	-1%	·	-4%
C=CCSc1nc(N)c2c(C)c(C)sc2n1	-2%	12µM*	18%	24%	-5%	?
CCOc1cc(/C=N/Nc2nc(C)cc(=O)[nH]2)ccc1O	·	?	-2%	3%	·	3%
Cc1nn(-c2ccccc2)c(C)c1/C=N/Nc1nc2ccccc2[nH]1	10µM*	0.85µM*	0.71µM*	0.5µM*	3.2µM*	5.2µM*
Cc1ccsc1/C=C1\CCC(C2CCCC2)C1=O (stereo not given)	-18%	2.1µM*	2.8µM*	3.5µM*	·	?
COc1ccc(O)c(/C=N/NC(=O)c2ccc(N3CCCC3=O)cc2)c1	·	-12%	-34%	-16%	·	-3%
Oc1cccc(/C=N/N=C/c2cccc(O)c2O)c1O	·	1.7µM*	-23%	-33%	·	?
COc1cc(/C=C2\CCC(C3CCCC3)C2=O)ccc1OC(C)C (stereo not given)	·	15µM*	-5%	0%[1.84 µM]	·	17%
COc1cccc(NC(=O)c2csc3c2CCCCC3)c1	·	11µM*	·	·	13µM*	·
O=C(COc1ccc(F)cc1)Nc1ccc2c(c1)OCCO2	·	5.4µM*	2.8µM*	4µM*	·	?
Cc1nc(N=C(N)N)nc2ccccc12	0%	1%	-11%	-21%	-25%	-4%
O=C(NCc1ccccc1)c1ccc(COCC(F)(F)F)o1	5%	6%	-3%	-2%	-6%	0%
O=C(/C=C\N1CCOCC1)c1ccc(Br)cc1	·	15µM*	?	?	·	?
Cc1ccc(NC(=O)c2ccc(CSc3nnc(C)s3)cc2)cc1	-5%	1.5µM*	1.1µM*	1.6µM*	?	11%
C/C(=N\NC(=O)C1CC1c1ccccc1)c1cccs1 (stereo not given)	-7%	5%	1%	3%	13%	-1%
O=C(OCC1CC(c2ccccc2)=NO1)c1ccc(Cl)cc1 (stereo not given)	-1%	-10%	1%	-6%	-1%	-1%
Cc1ccc(C(=O)Nc2sc3c(c2C(=O)O)CCCC3)o1	·	12µM*	?	?	·	4%
O=C(Cc1ccc(F)cc1)Nc1nnc(-c2ccc(F)cc2)o1	·	-2%	-2%	-7%	·	-4%[9.26 µM]
